{"source": "PubChem BioAssay AID686978", "about": "(National Center for Advancing Translational Sciences (NCATS), 2013)", "note": "Among all 420,000 compounds or so, about 64,000 (15%) were called active. Roughly 27% stayed inconclusive and do not appear here. These entries were drawn from the full list. Values without a mark were called inactive. The call rests on the fitted dose curve; in most records, active means well fitted inhibition curve with a large enough effect; inconclusive means small, poorly fitted or top-dose-only effect; inactive means flat fitted curve, though single readings scatter. On the % scale 0 is the no-effect control and ±100 the full control effect; potency means the concentration at half of the fitted maximal effect."}
{"experiment": "qHTS for Inhibitors of human tyrosyl-DNA phosphodiesterase 1 (TDP1): qHTS in cells in absence of CPT; further: nearly all actives have a fitted effect of over 55% in size", "conditions": "DT40 Tdp1-/- hTDP1 cells, no CPT, ATP luminescence, 48 h; activity change, negative = growth inhibition: at 46.2 µM (top of the series)", "summary_of_the_method": "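No-CPT arm: Tdp1-/-;hTDP1 DT40 cells (400/well) plus compounds, incubated ≥48 hr at 37 °C. Readout CellTiter-Glo luminescence.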", "units": {"activity change, negative = growth inhibition": "%"}}
{"smiles": "Cc1cc(Br)ccc1NC(=O)Cn1cnc2sc(C)c(S(=O)(=O)N3CCN(C)CC3)c2c1=O", "activity change, negative = growth inhibition": 1.29}
{"smiles": "COc1cc(Cl)c(S(=O)(=O)n2cnc(C)c2)cc1Cl", "activity change, negative = growth inhibition": -1.08}
{"smiles": "Cc1ccc(N(C(=O)c2sc(C)nc2C)C(C(=O)NC(C)(C)C)c2ccncc2)cc1", "note": "(stereo not given)", "activity change, negative = growth inhibition": -7.84}
{"smiles": "CC1Cc2cc(/C(O)=C3\\C(=O)C(=O)N(CCN4CCOCC4)C3c3ccccc3F)ccc2O1", "note": "(stereo not given)", "activity change, negative = growth inhibition": 1.69}
{"smiles": "CC1=C(C/C=C(\\C)CCCC(C)CCCC(C)CCCC(C)C)C(=O)c2ccccc2C1=O", "note": "(stereo not given)", "activity change, negative = growth inhibition": -7.3}
{"smiles": "O=C(NCc1cccnc1)c1cc(S(=O)(=O)N2CCOCC2)c(Cl)cc1Cl", "activity change, negative = growth inhibition": -21.6}
{"smiles": "Cc1c(C(=O)CN2CCOCC2)[nH]c2ccccc12", "activity change, negative = growth inhibition": -6.49}
{"smiles": "O=S(=O)(ON(c1ccccc1)S(=O)(=O)c1ccccc1)c1ccccc1", "activity change, negative = growth inhibition": -27.9}
{"smiles": "Cc1ccc(O)c(/C=N/NC(=O)COc2ccc3c(C)cc(=O)oc3c2)c1", "Potency": "16.4 µM (active)"}
{"smiles": "CCOc1ccccc1N(C)C(=O)c1cc2c(s1)-c1ccccc1OC2", "Potency": "16.4 µM (active)"}
{"smiles": "O=C(CCn1nnc2ccccc21)OCC(=O)c1ccc([N+](=O)[O-])cc1", "activity change, negative = growth inhibition": -16.2}
{"smiles": "CC(=O)c1ccc(S(=O)(=O)Nc2ccc(-c3ccc4nncn4n3)cc2)cc1", "activity change, negative = growth inhibition": 13.5}
{"smiles": "O=C(CSc1nc2c(c(=O)[nH]1)CN(Cc1ccc(F)cc1)CC2)Nc1ccccc1Cl", "activity change, negative = growth inhibition": 0.998}
{"smiles": "COc1cccc(CNC(=O)CN2C(=O)NC(Cc3ccccc3)(c3ccccc3)C2=O)c1", "note": "(stereo not given)", "activity change, negative = growth inhibition": -3.32}
{"smiles": "Cc1oc2c(c1C(=O)Nc1ccc(F)c(F)c1)C1=NCCN1C=N2", "activity change, negative = growth inhibition": -28.4}
{"smiles": "CC1=C(/C=C/C(C)=C/C=C/C(C)=C/C=C/C=C(C)/C=C/C=C(C)/C=C/C2=C(C)CCCC2(C)C)C(C)(C)CCC1", "activity change, negative = growth inhibition": -10.8}
{"smiles": "Cc1nnc(SCC(=O)NNC(=O)c2ccc(Cl)cc2)n1CC1CCCO1", "note": "(stereo not given)", "activity change, negative = growth inhibition": -3.71}
{"smiles": "CCN(CC)C(CNC(=O)CSc1nnnn1-c1cccc(F)c1)c1ccco1", "note": "(stereo not given)", "activity change, negative = growth inhibition": -26.1}
{"smiles": "CCOC(=O)CN(C(=O)CN1CCOCC1)c1ccc(Br)cc1", "activity change, negative = growth inhibition": -10.1}
{"smiles": "COc1ccc(CN2CCc3nc(Nc4ccccc4)ncc3C2)c(OC)c1OC", "Potency": "20.6 µM (active)"}
{"smiles": "CCN(CCCCOC(=O)c1ccc(OC)c(OC)c1)C(C)Cc1ccc(OC)cc1", "note": "(stereo not given)", "activity change, negative = growth inhibition": -25}
{"smiles": "CCCOC(=O)c1[nH]c2c(c1C)C(=O)CC(c1cccs1)C2", "note": "(stereo not given)", "Potency": "0.58 µM (active)"}
{"smiles": "CCNC(=O)N(CC)C[C@H]1N[C@@](CC)(C(=O)OC)[C@H]2C(=O)N(Cc3ccccc3)C(=O)[C@@H]12", "activity change, negative = growth inhibition": 30.1}
{"smiles": "Cc1ccc(Nc2cc(=O)n(C3CCCCC3)c(=O)[nH]2)cc1C", "activity change, negative = growth inhibition": 0.456}
{"smiles": "Cc1c(CN2CCCC(C(=O)c3cccc(Cl)c3)C2)c(=O)n(-c2ccccc2)n1C", "note": "(stereo not given)", "activity change, negative = growth inhibition": -10.5}
{"smiles": "CCOc1cc2[nH]c(=O)n(CCC(=O)NCc3ccc(OC)cc3)c(=O)c2cc1OCC", "activity change, negative = growth inhibition": 0.129}
{"smiles": "CC(OC(=O)CNC(=O)c1cccc(F)c1)C(=O)NC1CCCCC1C", "note": "(stereo not given)", "activity change, negative = growth inhibition": 3.97}
{"smiles": "CCOc1c(Br)cc(/C=C2\\C(=O)N(CCC#N)N=C2C)cc1OC", "Potency": "29.1 µM (active)"}
{"smiles": "Cc1ccc(CCCOC(=O)C[N+]2(C)CCCCC2)cc1", "activity change, negative = growth inhibition": -5.38}
{"smiles": "CC(C)COc1ccc(C(=O)NNC(=O)CCC(=O)c2cccs2)cc1", "activity change, negative = growth inhibition": -12}
{"smiles": "Cc1nc2sc(C)c(C)n2c(=O)c1S(=O)(=O)NCCc1ccc(Cl)cc1", "activity change, negative = growth inhibition": -8.23}
{"smiles": "COc1ccc(S(=O)(=O)NCC(c2ccc(C)cc2)N2CCN(C)CC2)cc1OC", "note": "(stereo not given)", "activity change, negative = growth inhibition": -15.7}
{"smiles": "COc1ccc(/C=N/n2nnnc2N)cc1OC", "activity change, negative = growth inhibition": -7.02}
{"smiles": "CCOc1ccc(S(=O)(=O)NCCC(=O)NCC(C)(C)N2CCOCC2)cc1", "activity change, negative = growth inhibition": -6.6}
{"smiles": "COc1cccc(-c2ccc3c(c2)S(=O)(=O)c2cccc(C(=O)O)c2C3=O)c1OC", "activity change, negative = growth inhibition": 3.86}
{"smiles": "CCOC1=C2CN(S(=O)(=O)c3ccc(C)cc3)[C@H](c3cccs3)C[C@H]2[C@H]2C(=O)N(c3ccccc3)C(=O)[C@H]2C1", "activity change, negative = growth inhibition": -26.4}
{"smiles": "CC1(C(=O)NS(=O)(=O)c2cccc(F)c2)CCN1C(=O)Cc1ccc(Cl)cc1Cl", "note": "(stereo not given)", "activity change, negative = growth inhibition": -9.03}
{"smiles": "CCOC(=O)N1CCC(N2Cc3cccc(C(=O)Nc4ccc(S(=O)(=O)N(CC)CC)cc4)c3C2=O)CC1", "activity change, negative = growth inhibition": 2.22}
{"smiles": "COc1cccc(CNC(=O)c2nnn(CC(=O)Nc3cc(C)ccc3C)c2N)c1", "activity change, negative = growth inhibition": 7.96}
{"smiles": "O=C1[C@@H](c2ccccc2)[C@@H](c2ccccc2)N1c1cccnc1", "Potency": "8.2 µM (active)"}
{"smiles": "COc1ccccc1CN1CCCC(N2CCN(c3ccc(F)cc3)CC2)C1", "note": "(stereo not given)", "activity change, negative = growth inhibition": -13}
{"smiles": "Cc1cc(C)cc(NS(=O)(=O)Cc2ccccc2)c1", "activity change, negative = growth inhibition": -4.52}
{"smiles": "CCOC(=O)C1CCN(Cc2ccc(-c3ccccc3)cc2)CC1", "activity change, negative = growth inhibition": 3.59}
{"smiles": "O=C(c1cccc(Cl)c1)N1CCN(CCc2ccncc2)CC1", "activity change, negative = growth inhibition": -11.9}
{"smiles": "CCc1ccc(NC(=O)Cn2c(=O)n(CCC(=O)NCc3ccc4c(c3)OCO4)c(=O)c3ccccc32)cc1", "Potency": "9.2 µM (active)"}
{"smiles": "CCOC(=O)c1c(-c2cccc(N)c2)cn2ccccc12", "activity change, negative = growth inhibition": 2.26}
{"smiles": "Nc1ncnc2c1ncn2[C@@H]1O[C@H](CNC(=O)[C@H](N)Cc2cccnc2)[C@@H](O)[C@H]1O", "activity change, negative = growth inhibition": 14.7}
{"smiles": "CCOCCCNC(=O)c1cn(CC)c2ccc(S(=O)(=O)N3CCc4ccccc4C3)cc2c1=O", "Potency": "16.4 µM (active)"}
{"smiles": "CCN1C(=NCC(C)C)N[C@@H](CCc2ccccc2)[C@H](C(=O)NCC(C)C)[C@H]1C", "Potency": "13 µM (active)"}
{"smiles": "COc1cc(C2C(C#N)=C(N)Oc3n[nH]c(-c4ccccn4)c32)cc(OC)c1OC", "note": "(stereo not given)", "activity change, negative = growth inhibition": -15.1}
{"smiles": "N/C(=N\\OC(=O)CC1CCCCC1)c1ccccc1", "activity change, negative = growth inhibition": -3.88}
{"smiles": "CCCCCCC1(C)NC(c2ccc3c(c2)OCO3)=CC(c2ccccc2O)N1", "note": "(stereo not given)", "Potency": "15.8 µM (active)"}
{"smiles": "CCOc1ccc(CN2CCN(Cc3c[nH]c4ccccc34)CC2)cc1", "Potency": "5.8 µM (active)"}
{"smiles": "Cc1cc(NC(=O)CSc2nnc(Nc3ccccc3F)s2)no1", "activity change, negative = growth inhibition": 10.2}
{"smiles": "Cn1cc(CNC(=O)c2ccc(OC3CCN(Cc4ccccn4)CC3)cc2)cn1", "activity change, negative = growth inhibition": -13}
{"smiles": "COc1ccc(CC(N)C(=O)NC2C(O)[C@H](n3cnc4c(N(C)C)ncnc43)O[C@@H]2CO)cc1", "note": "(stereo not given in full)", "Potency": "22.1 µM (active)"}
{"smiles": "CCC1(CC)NC(=O)N(CC(=O)OCC(=O)Nc2ccc(C(F)(F)F)cc2)C1=O", "activity change, negative = growth inhibition": -10.4}
{"smiles": "CCOC(=O)CSc1nnc(-c2ccco2)n1C", "activity change, negative = growth inhibition": 2.37}
{"smiles": "O=C(Nc1ncc([N+](=O)[O-])s1)C1COc2ccccc2O1", "note": "(stereo not given)", "Potency": "18.4 µM (active)"}
{"smiles": "C[C@@H]1CN([C@@H](C)CO)C(=O)c2cc(Br)cnc2O[C@@H]1CN(C)C(=O)C1CCCCC1", "activity change, negative = growth inhibition": -14.5}
{"smiles": "COc1cc2[nH]c(=O)n(CCC(=O)NC3CCN(Cc4ccccc4)CC3)c(=O)c2cc1OC", "activity change, negative = growth inhibition": 5.02}
{"smiles": "Clc1ccc(-n2nnnc2CN2CCCCC2)cc1Cl", "activity change, negative = growth inhibition": -20.1}
{"smiles": "Cc1ccccc1-c1nnc(SCC(=O)NCc2ccc3c(c2)OCO3)n1C", "activity change, negative = growth inhibition": -2.12}
{"smiles": "O=C(Nc1ccncc1)c1cc(-c2ccccn2)nc2ccc(Br)cc12", "activity change, negative = growth inhibition": 3.21}
{"smiles": "CCC(=O)Nc1ccc(C(=O)Nc2cccc(OC)c2)cc1", "activity change, negative = growth inhibition": -22.8}
